This is one part of a sample in which hits are shown more often than they occur.
Tgondii IFNg: T. gondii growth inhibition with IFN-gamma, primary screen, cell-based; Toxoplasma gondii growth in IFN-gamma-treated host cells; hits give low values; activity change, negative = inhibition, % (test concentration not listed); hit rate 3.8% among 69,000; AID 1259416, 2018; in the data active means activity change below about -70%, passing the limit was not always enough;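 further: host cells are HeLa cells infected with Toxoplasma gondii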
Each line names hits and unclear results; the compound was inactive in the other large screens; ! = not active in a repeat.

CCN1Cc2ccccc2CC2(CCN(S(C)(=O)=O)CC2)C1=O	none
C=C(NC(=O)C(=C)NC(=O)c1csc(C2=N[C@@H]3c4csc(n4)[C@H]4NC(=O)c5csc(n5)[C@H]([C@](C)(O)[C@@H](C)O)NC(=O)[C@H]5CSC(=N5)/C(=C/C)NC(=O)[C@H]([C@@H](C)O)NC(=O)c5csc(n5)[C@]3(CC2)NC(=O)[C@H](C)NC(=O)C(=C)NC(=O)[C@H](C)NC(=O)[C@H]([C@@H](C)CC)N[C@@H]2C=Cc3c([C@H](C)O)cc(nc3[C@H]2O)C(=O)O[C@@H]4C)n1)C(N)=O	Tgondii IFNg -72
COCCN1C(=O)CCc2cc(NS(=O)(=O)c3ccc(C)c(F)c3)ccc21	none
COc1cc(C(=O)Nc2ccc(-c3nc(-c4ccc(C)cc4)co3)cc2)cc(OC)c1OC	none
Cc1cc2cc(C(=O)NCCCn3nccc3C3CC3)ccc2o1	none
CCOc1ccc(C(=O)Nc2ccc(-c3nc(Cn4cccn4)c(C)o3)cc2)cc1	Tgondii IFNg -99
C[C@@H]1CCCCO[C@@H](CN(C)C(=O)c2ccncc2)[C@H](C)CN([C@H](C)CO)C(=O)c2cc(NS(=O)(=O)c3cccs3)ccc2O1	none
O=C(O)CN1C2CCC(C2)[C@H]1C(=O)Cc1ccco1 (stereo not given in full)	none
C[C@@H]1CCCCO[C@@H](CN(C)Cc2ccncc2)[C@@H](C)CN([C@@H](C)CO)C(=O)c2cc(NS(=O)(=O)c3ccc(Cl)cc3)ccc2O1	none
Cc1ccc2[nH]c3c(=O)n(CCc4cnc[nH]4)cnc3c2c1	none
O=C(CN1C(=O)CCc2cc(S(=O)(=O)N3CCCC3)ccc21)Nc1cccc(F)c1	none
COc1ccc(-n2c(CC#N)nnc2SCc2c(C)c(C)c(C)c(C)c2C)cc1	Tgondii IFNg -89.3
c1cncc(CN(Cc2ccc3ncccc3c2)Cc2cccs2)c1	none
CCOc1ccc(CNC(=O)c2ccc(-c3nc(CN4CCc5ccccc54)c(C)o3)cc2)cc1	none
O=C([C@@H]1C[C@H]2CCN(Cc3ccco3)C[C@H]2O1)N1CCCCO1	none
CC(=O)Oc1ccc2c(c1)CCC1C2=CCC2(C)C(OC(C)=O)CCC12 (stereo not given)	Tgondii IFNg -92
Cc1oc(C2CCN(S(=O)(=O)c3cccc(Cl)c3)CC2)nc1C(=O)N1CCCC1	none
CC(=O)NCc1ncn2c1CN(C(=O)c1ccc[nH]1)CCC2	none
COC(=O)c1ccc(CNC(=O)Nc2cccc(SC)c2)cc1	none
COc1cccc(NC(=O)Cn2c(=O)ccc3cc(S(=O)(=O)N4CCCC4)ccc32)c1	none
Fc1ccc(C(c2ccccc2)(c2ccccc2F)n2ccnc2)cc1 (stereo not given)	Tgondii IFNg -71
O=C(C[C@@H]1CC[C@@H](NC(=O)c2ccc(F)cc2)[C@H](CO)O1)NCCc1ccccc1	none
COc1ccc(O)c(N)c1	none
Cn1cc(S(=O)(=O)Nc2ccccc2N2CCOCC2)c(C(F)(F)F)n1	none
CC(Cc1ccccc1)(NC(=O)CN)c1ccccc1 (stereo not given)	none
Cc1oc(-c2ccc(NC(=O)c3ccc(N(C)C)cc3)cc2)nc1Cn1cccn1	none
NC(=O)N1Cc2nccn2CC(COc2cccnc2)C1 (stereo not given)	Tgondii IFNg -100.4
COc1ccc2c3c(n(C)c2c1)[C@H](CO)N(C(=O)c1ccc(F)cc1)CC31CN(C(=O)Nc2ccc(F)cc2)C1	none
Cc1cnc(C)c(-c2cc(O)c3c(c2)CN(Cc2nccs2)CCO3)n1	none
CCCCC(=O)O[C@H]1CC[C@H]2[C@@H]3CCc4cc(O)ccc4[C@H]3CC[C@]12C	none
CC(C)CC(=O)Nc1ccc2oc(-c3ccncc3)nc2c1	none
NC(=O)c1cc(-c2ccnc3[nH]ccc23)ccc1Cl	Tgondii IFNg -89
COc1ccc(-c2nc(C)c(CCNS(=O)(=O)c3ccc4ccccc4c3)s2)cc1OC	none
CC(=O)[C@@]1(O)CC[C@H]2[C@@H]3C[C@H](C)C4=CC(=O)CC[C@]4(C)[C@H]3CC[C@@]21C	none
CCN1C(=O)CCc2cc(NS(=O)(=O)c3cccc(Br)c3)ccc21	none
COc1cccc(C(=O)NCCc2csc(-c3ccc(F)cc3)n2)c1	none
O=C(C[C@H]1CC[C@H]2[C@@H](COC[C@H](O)CN2Cc2ccc(Oc3ccccc3)cc2)O1)N1CCN(c2ccccc2)CC1	none
Cc1oc(-c2ccc(C(=O)NCc3ccccc3Cl)cc2)nc1CN1CCc2ccccc21	none
CCCCCCCCCCCCCCCC[N+](C)(C)CCN(Cc1ccc(OC)cc1)c1ncccn1	Tgondii IFNg -84.2
CCc1c(C)[nH]n2c(=O)cc(COc3ccccc3)nc12	none
COc1ccc(-c2nnc3sc(C4COc5ccccc5O4)nn23)cc1OC (stereo not given)	none
COc1ccc(-c2ccc3[nH]nc(N)c3c2)cn1	Tgondii IFNg -73
Cc1ccc(CC2(O)CC(C)N(C)CC2C)cc1 (stereo not given)	none
O=C(O)c1cc([N+](=O)[O-])ccc1NCCCc1ccccc1	none
CC(=O)N1CC2(C1)[C@H](c1ccccc1)[C@H](CO)N2C(=O)Cc1ccccc1	none
c1ccc(-c2cc3ncnc(NCc4ccc5c(c4)OCO5)c3s2)cc1	Tgondii IFNg -105
Cc1n[nH]c(C)c1S(=O)(=O)N1CCN(c2ccccc2C(F)(F)F)CC1	none
CCN1c2cc(C)ccc2-n2cccc2C12CCN(S(=O)(=O)c1ccc(C(C)C)cc1)CC2	none
CCCC(=O)Nc1ccc2c(c1)CCC(=O)N2CC(C)C	none
CC(C)CCN1C2(CCN(C(=O)NC3CCCC3)C2)c2ccccc2S1(=O)=O (stereo not given)	Tgondii IFNg -87
O=C(Sc1ccc(Cl)cc1)c1cccnc1Oc1ccccc1	Tgondii IFNg -102.4
CC(NC(=O)c1conc1-c1ccccc1)c1nnc2n1CCNCC2 (stereo not given)	none
COc1ccc(-c2nc3c(s2)CN(C(=O)Nc2ccccc2OC)CC3)cc1	none
CC(C)CN(Cc1ccsc1)C(=O)c1coc(CN2CCOCC2)c1	none
FC(F)(F)c1cccc(-c2nnc(C3c4ccccc4Oc4ccccc43)o2)c1	Tgondii IFNg -99
Nc1cnn(C2OC(COC(=O)c3ccccc3)C(O)C2O)c(=O)n1 (stereo not given)	none
COc1ccc(-c2ccc(NC(C)=O)nc2)cc1Cl	none
O=C(CC1SC(=Nc2ccccc2)NC1=O)Nc1ccccc1 (stereo not given)	none
COC[C@@]12CCO[C@H]1CCN(C(=O)COc1ccccc1OC)C2	none
Cc1cnc(-n2cnnc2)c(-c2ccc3c(c2)OCCO3)c1	none
Cc1cc(C(=O)Nc2ccc3c(c2)C(=O)N(C)[C@@H]2CC[C@H](CC(=O)NCc4ccc(-c5ccccc5)cc4)O[C@@H]2CO3)no1	Tgondii IFNg -87
Cc1cc(=O)[nH]c(N2CCC(NC(=O)c3cc4nc(C)cc(C(F)F)n4n3)CC2)n1	none
CN(CCOc1ccccc1)Cc1ccc(O)c(O)c1	none
CN(C)C(=O)c1cccc(-c2ccc(C3[C@H]4CNC[C@@H]3N4S(=O)(=O)Cc3ccccc3)cc2)c1 (stereo not given in full)	none
COc1ccc2c3c([nH]c2c1)[C@H](CO)N(C(=O)Nc1cccc(F)c1)CC31CCN(S(=O)(=O)c2cccc(C)c2)CC1	none
CCN1C(=O)CCc2cc(NS(=O)(=O)c3ccc4c(c3)OCCO4)ccc21	none
COc1ccc(CNC(=O)c2cncc(N(C)S(=O)(=O)c3ccccc3)c2)cc1	none
Cc1ccc(S(=O)(=O)NC(=O)c2ccccc2)cc1	none
CCOC(=O)c1ccc(NC(=O)N2CCC(O)(c3ncccc3C)CC2)cc1	none
